Assay results: PubChem BioAssay (NCI)
About 83,000 compounds went through this panel and 20% of them were active in at least one assay; those are over-represented in the sample as a whole.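 For each line, cells grew in 96-well plates with the test compound present at a single concentration for 48 hours.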 A number with no mark means an inactive call. Rule for the calls: active = growth percent below 10; inactive = the rest.

Tested on: HCT-15 colon
Assay: NCI-60 one-dose screen, 48 h (100 = growth as untreated, 0 = no growth, -100 = all killed)
Conditions: 10 µM unless noted

Going from `C=C(C)[C@@H]1CC[C@]2(C(=O)N3CCCNCC3)CC[C@]3(C)[C@H](CC[C@@H]4[C@@]5(C)CCC(=O)C(C)(C)[C@@H]5CC[C@]43C)[C@@H]12` to `CCCCC(=O)OC1CCCCC1C` (stereo not drawn), the growth rises from 84.1% to 108%.

Compared with `Cn1c(=O)c2c(ncn2CCC(=O)Nc2ccc(F)cc2)n(C)c1=O`, `Fc1ccc(NCc2nnc(-c3ccc(Cl)cc3)o2)cc1` is lower in growth: 106% for the first, 81.7% for the second.

First: COc1ccc(-c2cc(-c3c(C)oc4cc5occc5c(OC)c4c3=O)nc(N)c2C#N)cc1OC
Second: COc1ccc2c(c1)c(-c1nc(-c3cn(C)c4ncccc34)cs1)cn2CCN
The growth of the first is lower: 55.6% for the first, 58.5% for the second.

First: COc1cc(NC(C)CN(CC(C)C)C(C)C)c2ncccc2c1 (stereo not drawn)
Second: COc1ccc(/C=C/C(=O)NCC(C)O)cc1 (stereo not drawn)
The growth of the first is lower: 101% for the first, 102% for the second.

Going from `Cc1cc(N(CCCNc2ccnc3cc(Cl)ccc23)Cc2ccco2)nc(Cl)n1` to `COc1ccc(OCC(CO)N2CCN(c3ccccc3)CC2)cc1` (stereo not drawn), the growth rises from 48.5% to 102%.

Going from `Cc1c(C)c2c(c(C)c1NC(=O)CCCCCCC(=O)O)CCC(C)(CCCC(C)CCCC(C)CCCC(C)C)O2` (stereo not drawn) to `CN(C)c1ccc(N=C2C=CC(=O)C=C2)cc1`, the growth rises from 55% to 97.7%.

`CCCCC[C@H]1CC=C2C(=O)C(Cl)=C[C@@H]2CC=CCCCC(=O)O[C@@H](CCCCC)CC=C2C(=O)C(Cl)=C[C@@H]2CC=CCCCC(=O)O[C@@H](CCCCC)CC=C2C(=O)C(Cl)=C[C@@H]2CC=CCCCC(=O)O1` showed a growth of 71.6% [8 µM].
